Measured values as given in the supplement of paper PMC6555819.

Legend:
Assay in all cases: PBM binding z-score (relative to random genomic background probes); higher = stronger binding; sequences stand for … in GC…GCGATTGACAGCGTAGAATGAAGG
[1] = tested on: RARb homodimer (NR concentration 270 nM)
Method in brief: (§1)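 On custom Agilent 4×180K arrays, double-stranded probes with 34-nt variable regions carried direct-repeat seeds, single-nucleotide variants, half-site ablations or random human genomic background. Ligand-free nuclear receptor dimers were applied for 1 h, and binding was read with antibodies against each partner (one per run). Binding z-scores come from regression-normalized fluorescence, with the random background probes as reference.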

[2] = tested on: RARg:RXRa (NR concentration 270 nM, RXRa partner concentration 90 nM)
Method in brief: as §1

[3] = tested on: RARg homodimer (NR concentration 270 nM)
Method in brief: as §1

[4] = tested on: RXRa DBDmut IVT, anti-RXR (DBD mutation: RXRa K156A/R161A, NR concentration 90 nM)
Method in brief: as §1

[5] = tested on: RXRa homodimer (NR concentration 180 nM)
Method in brief: as §1

[6] = tested on: THRa:RXRa (NR concentration 90 nM, RXRa partner concentration 90 nM)
Method in brief: as §1

[7] = tested on: THRa homodimer (NR concentration 90 nM)
Method in brief: as §1

[8] = tested on: VDR homodimer (NR concentration 270 nM)
Method in brief: as §1

Row | Sequence | PBM binding z-score [1] | PBM binding z-score [2] | PBM binding z-score [3] | PBM binding z-score [4] | PBM binding z-score [5] | PBM binding z-score [6] | PBM binding z-score [7] | PBM binding z-score [8]
1 | CAAACTAAGTCACAGAGGTCAAAGTCCGTGCGTA | 4.47 | 5.34 | 4.96 | 2.26 | 5.91 | 3.71 | 1.87 | 4.45
2 | ATCTCTAGATAAAGATAGTTCAGTGAATGCAAAT | 0.48 | 0.16 | 0.499 | -0.299 | 0.282 | 0.263 | -0.124 | 0.668
3 | TCATATAGGTAGAGGTGAAAGTCGAACGATATGA | 1.04 | 1.18 | 1.11 | 0.392 | 1.77 | 1.41 | -0.0362 | 0.0889
4 | CCTGCTAGGTCAATGGTCAACTAAAGCAGCTCGC | 3.11 | 3.77 | 4.5 | 1.64 | 2.55 | 2.41 | 0.723 | 0.324
5 | CCTAGCTGGCCAGGGTCACTCAAGCATTTCGCTT | 2.33 | 3.05 | 2.03 | 0.326 | 3.3 | 2.88 | 0.857 | 0.994
6 | CCGACTGGGGCACAAGGTTACCATAAGCCAGCCC | 1.59 | 1.46 | 1.12 | -0.589 | 0.82 | 1.37 | 0.35 | -0.201
7 | ATCTCTAGGTACAGATAGTTCAGTGAATGCAAAT | 0.913 | 0.74 | 0.847 | 1.17 | 0.198 | 0.432 | 0.0409 | 1.65
8 | TATACAGGGTCAAAGGCCAGAGTACGAATGTCGA | 3.67 | 5.46 | 5.12 | 3.02 | 6.7 | 3.76 | 0.87 | 3.4
9 | CTCGAAAGGTCGTGCACAGGTGAGTATACCAAAC | 3.18 | 5.89 | 4.46 | 2.16 | 5.32 | 3.21 | 0.254 | 1.42
10 | CGTCCGAGGTCAGAGAGGTCAGTGAATGCCGAGT | 5.44 | 6.94 | 7.68 | 3.68 | 6.87 | 4.59 | 3 | 6.58
11 | CCTTACGGGTCACGAGGTTATAACACGACGAGCG | 3.99 | 6.07 | 5.32 | 1.5 | 6.99 | 3.79 | 0.991 | 1.63
12 | CATGCAGGGTCAGCTAGGCCAGAGTAGGGACGGC | 3.19 | 4.53 | 5.06 | 1.71 | 4.75 | 3 | 0.624 | 1.16
13 | TTACCAAGGTGAGCTGAGGGCGTTGATCCAACTC | 0.362 | -0.0631 | -0.0832 | -0.14 | 0.126 | 3.36 | 0.287 | 0.247
14 | TCATTTAGGTAAAAGGTGAAAGTCGGTGTGGTAA | 1.9 | 1.81 | 1.04 | 1.68 | 2.47 | 2.14 | 0.844 | 0.375
15 | GCTAGTTGGTCAGTAATAGGTCACACACCGGTCG | 3.86 | 3.12 | 2.58 | 0.228 | 2.43 | 2.06 | 0.841 | 0.317
16 | ACTCAAAGTTCACTAGGTAACGTAAGATTCAGCT | 3.65 | 4.84 | 5.79 | 4.63 | 3.51 | 2.22 | 0.585 | 4.45
17 | TATACAGGGTCAAAGGCCTGAGTACGAATGTCGA | 3.17 | 5.49 | 4.87 | 2.89 | 6.3 | 3.28 | 0.678 | 3.41

Row | Sequence | PBM binding z-score [1] | PBM binding z-score [2] | PBM binding z-score [3] | PBM binding z-score [4] | PBM binding z-score [5] | PBM binding z-score [6] | PBM binding z-score [7] | PBM binding z-score [8]
18 | CAAACTAGGTCAAGAGGTCAAAGCCCGCTTCCCG | 5.64 | 8.19 | 7.34 | 2.92 | 7.83 | 4.46 | 2.47 | 3.87
19 | AGTCAAAGTTCAGGACGAGGTAACGTCAAGCACG | 3.13 | 4.98 | 4.9 | 2.71 | 3.29 | 3.98 | 1.52 | 2.33
20 | AGAATGAGATTATACGTAGATCAGGGAAGAAAGT | -0.466 | 0.0162 | 0.288 | -0.678 | -0.166 | -0.438 | -0.705 | 0.0852
21 | CAAACTAGGTCACCGGAAGGTCAAAGGCCGCATG | 5.41 | 8.42 | 7.47 | 1.23 | 6.36 | 4.56 | 2.79 | 2.8
22 | CCGACTGTGGCAAGGTTACCATAACGCACAGCCA | 1.13 | 0.293 | 0.461 | 0.0244 | 0.97 | 1.2 | 0.526 | 0.243
23 | TAGCCTAGGTCATTCAGGGACCAGTATAGAAAGC | 2.63 | 3.94 | 4.11 | 1.43 | 2.72 | 4.26 | 0.615 | 1.19
24 | TAGCCTAGGTCATTGGGTCAGTATAGTACGCATC | 4.17 | 5.16 | 5.23 | 1.87 | 3.63 | 3.25 | 1.84 | 2.21
25 | CGAACTACGTCATTGACAGGACAGTGAATAGTAA | 0.0564 | 0.288 | 0.139 | 0.0473 | 0.152 | 0.0548 | -0.0847 | -0.012
26 | TCATATAGGTAAATACTAGGTGAAAGTCCGATCT | 0.493 | 0.573 | 0.709 | 1.89 | 1 | 1.49 | 0.718 | 0.521
27 | TTACCAAGGTGAGCTTAGGTCGTTGATCCAACTC | 1.27 | 0.36 | 0.732 | -0.17 | 0.352 | 3.88 | 0.952 | -0.0607
28 | CGTCCAAGGTCAATGGTAGGTCAGTGAAAGCATT | 5.21 | 7.79 | 6.78 | 3.44 | 5.41 | 4.33 | 2.72 | 2.73
29 | AGAACGAGGGCACGCTGAGTTGATAGCTGAGTAG | 1.13 | 2.07 | 2.06 | 2.15 | 1.37 | 1.92 | -0.0647 | 1.7
30 | TTACTAAGGTGAAGGTCGTTGATCCCTCTGTAGA | 1.96 | 1.85 | 1.21 | 0.794 | 2.31 | 3.16 | 1.98 | 1.11
31 | CAACCAAGGTGAACAAGGTCGTTGATTACTATTC | 2.25 | 1.9 | 1.64 | 1.49 | 2.07 | 3.44 | 2.06 | 2.59
32 | TATACAGGGTCAAAGGCCAGATTACGAATGTCGA | 3.49 | 5.72 | 4.99 | 3.29 | 6.99 | 3.6 | 0.972 | 2.54
33 | CGTCCAAGTTCATAGGAGGTCAGTGAAGACAGAT | 4.1 | 4.63 | 5.14 | 4.98 | 3.69 | 4.73 | 1.52 | 6.53
34 | TCTCGGAGGAGACGAAAGGTCAGAGCTCGACATC | 4.19 | 3.79 | 3.46 | 0.134 | 4.08 | 2.42 | 0.0723 | 0.0625
